Reference: publication PMC5540273 (PLoS ONE, 2017)
Where two headings read alike, the source gives them in different places.

Experiments:
GRK3 = test system: T1, GRK3; conditions: concentration: 1 μM, replicates: in singlicate; n = 1
T1 construct: gene ADRBK2

GRK4 = conditions: concentration: 1 μM, replicates: in singlicate; n = 1
GRK7 = conditions: concentration: 1 μM, replicates: in singlicate; n = 1
GSK3A = conditions: concentration: 1 μM, replicates: in singlicate; n = 1
GSK3B = conditions: n = 1
HASPIN = test system: T2, HASPIN; conditions: concentration: 1 μM, replicates: in singlicate; n = 1
T2 construct: gene GSG2

HCK = conditions: concentration: 1 μM, replicates: in singlicate; n = 1
HIPK1 = conditions: concentration: 1 μM, replicates: in singlicate; n = 1
HIPK2 = conditions: concentration: 1 μM, replicates: in singlicate; n = 1
HIPK3 = conditions: concentration: 1 μM, replicates: in singlicate; n = 1
[1] = concentration: 1 μM, replicates: in singlicate
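Further: KINOMEscan kinase panel screen.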

SMILES | %Inh (GRK3) [%] | %Inh (GRK4) [%] | %Inh (GRK7) [%] | %Inh (GSK3A) [%] | %Inh (GSK3B; [1]) [%] | %Inh (HASPIN) [%] | %Inh (HCK) [%] | %Inh (HIPK1) [%] | %Inh (HIPK2) [%] | %Inh (HIPK3) [%] | %Inh (GSK3B; 1 µM) [%]
COC(=O)c1cccc(NC(=O)NC2CCN(c3ccnc(Nc4ccc(OC)cc4)n3)C2)c1 (centres unmarked) [GSK1379746] | 43 | 0 | 0 | 0 | 12 | 0 | 0 | 0 | 0 | 0 | 
Cc1ccccc1Cn1ccn2c(=O)cc(N3CCOCC3)nc12 [GSK2269905] | 26 | 0 | 0 | 2 | 15 | 0 | 0 | 0 | 0 | 9 | 
Fc1ccc(-c2nn3cccc(F)c3c2-c2ccncc2)cc1 [GW475620] | 0 | 26 | 0 | 0 | 11 | 5 | 15 | 0 | 0 | 4 | 
CCn1c(-c2c(N)noc2C)nc2cnccc21 [SB-737856] | 42 | 6 | 0 | 0 | 2 | 0 | 0 | 0 | 0 | 0 | 
CNc1nc(-c2ccc3c(N)n[nH]c3c2)cc(N2C[C@@H](C(=O)NC3CCCCC3)OC[C@H]2C)n1 [GSK2375584] | 37 | 4 | 0 | 10 | 14 | 30 | 0 | 24 | 0 | 2 | 
CNC(=O)c1ccc(C)c(-n2c(C)cc(OCc3ccc(F)cc3F)c(Br)c2=O)c1 | 0 | 2 | 0 | 0 | 0 | 18 | 0 | 0 | 0 | 0 | 
COc1cccc(NC(=O)Nc2ccc(C)c(-c3ccc(C(=O)Nc4ccncc4)cc3)c2)c1 [GSK1398474] | 0 | 3 | 0 | 10 | 13 | 0 | 0 | 0 | 0 | 20 | 
CCCCc1nn2ncccc2c1-c1ccnc(NC2CC2)n1 [GW684374] | 17 | 0 | 0 | 4 | 1 | 0 | 0 | 0 | 0 | 8 | 
COc1ccc(Nc2nccc(NCCNC(=O)Nc3cc(C)ccc3C)n2)cc1 [GSK1379899] | 0 | 12 | 0 | 0 | 0 | 0 | 78 | 0 | 0 | 0 | 
COc1ccc(CSc2nnc(-c3ccc4ncsc4c3)o2)cc1C(F)(F)F | 1 | 18 | 0 | 98.4 |  | 45 | 0 | 38 | 0 | 0 | 89
COc1ccc(CSc2nnc(-c3ccc4c(c3)CCO4)o2)cc1 | 3 | 1 | 0 | 75 |  | 42 | 0 | 9 | 0 | 0 | 0
Nc1nccc(-c2c(-c3ccc(F)cc3)ncn2C2CCN(Cc3ccccc3)CC2)n1 [SB-219980] | 6 | 0 | 6 | 16 | 11 | 0 | 9 | 0 | 0 | 0 | 
CC(C)c1ccc(O)cc1Nc1ccnc2ccc(C(F)(F)F)cc12 [GW482059] | 0 | 21 | 0 | 19 | 0 | 3 | 10 | 0 | 31 | 0 | 
O=C(Nc1n[nH]c2nc(-c3cccs3)c(Br)cc12)C1CCCC1 [SB-743341] | 24 | 33 | 11 | 96.6 |  | 0 | 8 | 20 | 25 | 52 | 81
CS(=O)(=O)CCNCc1nc(-c2ccc3ncnc(Nc4ccc5c(cnn5Cc5ccccc5)c4)c3c2)cs1.Cl.Cl [GW569716] | 41 | 0 | 0 | 0 | 0 | 18 | 0 | 0 | 0 | 0 | 
Cn1cnc2c(N)ncnc21 [SKF-97623] | 26 | 21 | 0 | 0 | 0 | 0 | 0 | 0 | 11 | 0 | 
COc1ccc(-c2coc3ccc(-c4nnc(C)o4)cc23)cc1 | 0 | 0 | 0 | 11 | 0 | 18 | 0 | 37 | 0 | 0 | 
